# What was measured:
# [1] = target: Tumor necrosis factor receptor superfamily member 10B (Homo sapiens) (UniProt O14763); assay: viability loss of caspase-8 NB7 cells with TRAIL – with/without TRAIL, luminescence panel, confirmation (AID 651596); details: NB7 neuroblastoma + caspase-8, TRAIL sensitization, NB7 Caspase-8, with TRAIL, mean of runs, at 10 µM, stronger effect = higher value
# [2] = as above; details: NB7 neuroblastoma + caspase-8, without TRAIL, NB7 Caspase-8, without TRAIL, mean of runs, at 10 µM
# Chain of Tumor necrosis factor receptor superfamily member 10B (Homo sapiens) (O14763 whole entry, looked up): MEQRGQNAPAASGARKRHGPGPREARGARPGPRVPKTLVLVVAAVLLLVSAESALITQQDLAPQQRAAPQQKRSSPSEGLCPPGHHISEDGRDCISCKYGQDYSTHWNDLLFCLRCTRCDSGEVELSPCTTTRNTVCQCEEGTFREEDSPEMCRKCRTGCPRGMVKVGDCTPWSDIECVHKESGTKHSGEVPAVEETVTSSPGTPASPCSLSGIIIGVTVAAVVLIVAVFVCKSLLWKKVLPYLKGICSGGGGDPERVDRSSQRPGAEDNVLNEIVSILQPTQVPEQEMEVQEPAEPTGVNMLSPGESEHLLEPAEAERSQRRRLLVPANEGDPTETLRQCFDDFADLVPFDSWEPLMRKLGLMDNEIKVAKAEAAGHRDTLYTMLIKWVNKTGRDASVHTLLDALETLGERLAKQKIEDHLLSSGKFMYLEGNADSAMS
SMILES,activity [1],activity [2]
COc1ccccc1NC(=O)Nc1ccc2c(c1)nc(C)n2C,77%,73.8%
COc1ccccc1N1CCN(Cc2ccc(O)c3ncccc23)CC1,30.2%,76%
COc1ccc(C(=O)Nc2ccccc2C(N)=O)cc1,56.5%,56.2%
O=C(Nc1ccc(Cl)cn1)c1ccc2c(Cl)c3c(nc2c1)CCC3,56.8%,56.3%
Cc1csc(NC(=S)NC(=O)c2ccccc2)n1,67.7%,53.1%
COc1ccc(/C(N)=N/OC(=O)c2ccc3c(c2)OCO3)cc1OC,94.2%,95.1%
CC(C)NC(=O)c1ccc2c3n(nc2c1)-c1ccccc1CO3,95.8%,95.5%
COCCn1c(C)cc(C(=O)COC(=O)c2ccc(Cl)c(S(N)(=O)=O)c2)c1C,52%,52.4%
CN=c1scc(C)n1/N=C/c1ccc2c(c1)OCO2,56.7%,42.2%
Nc1nc(=S)c2ncn([C@@H]3O[C@H](CO)[C@@H](O)[C@H]3O)c2[nH]1,70.6%,73.5%
O=C(c1cc(-c2ccc3c(c2)OCO3)on1)N1CCCCC1,53.4%,48.9%
COc1ccc(OC)c(NC(=O)c2nc(S(=O)(=O)Cc3ccccc3)ncc2Cl)c1,97%,98.9%
CC[C@H]1CN2CCc3cc(OC)c(OC)cc3C2C[C@@H]1C[C@H]1NCCc2cc(OC)c(OC)cc21 (some centres undefined),70%,83.4%
Cc1onc(-c2ccccc2Cl)c1C(=O)O/N=C(\N)c1cccc([N+](=O)[O-])c1,92.2%,93.3%
C#CCSc1nnc(-c2sc(-c3ccccc3)nc2C)n1C,84.7%,90%
CC(=O)n1cc(N(C(=O)CCl)c2ccc([N+](=O)[O-])cc2)c2ccccc21,97.8%,99.3%
c1ccc(-c2cnc(-c3ccccc3)nn2)cc1,64.9%,68.4%
Cc1ccc(CSc2nc3ncccc3[nH]2)cc1,71%,68.2%
CC(C)CC(NC(=O)c1ccc(Cl)cc1)C(=O)OCC(=O)c1ccc2c(c1)NC(=O)CO2 (centres undefined),71.7%,97.4%
CSC(=Nc1ccccc1)N=C(SCc1ccccc1)N(C)C,96.8%,98.5%
CC(C)(C)c1ccc(-c2noc(CCC(=O)Nc3cccnc3)n2)cc1,48.3%,50.9%
CCCCCCc1cc2cc(C(=O)Nc3ccccc3)c(=O)oc2cc1O,72.8%,65.2%
COc1ccc(/C=C(\C#N)C(=O)OCC(=O)Nc2ccc(-c3nc4ccc(C)cc4s3)cc2)cc1,42.9%,27.9%

SMILES,activity [1],activity [2]
CCCNC(=O)c1ccc(-c2nc3ccccc3s2)s1,87.8%,83.5%
O=C(Nc1ccc(N2CCN(C(=O)c3ccccc3)CC2)cc1)c1ccc([N+](=O)[O-])o1,89%,99.3%
C[C@H](NC(=O)c1[nH]cnc1C(=O)Nc1ccc(CNC(=O)OC(C)(C)C)cc1)C(=O)OCc1ccccc1,63.1%,37.6%
C[C@H](NC(=O)c1ncn2c1c(=O)[nH]c1ccc(Br)cc12)c1ccccc1,27.2%,7.95%
COc1ccc(/C=C/c2nc3ccccc3n2Cc2ccccc2OC)cc1,78.5%,67.7%
NC(=O)c1ccccc1N/C=C/C(=O)c1ccccc1,73.4%,58.9%
CC(c1ccco1)N(C(=O)COc1ccc(Cl)cc1Cl)c1ccccn1 (centres undefined),-4.47%,10.2%
CC1Oc2ccccc2C=C1/C=N/NC(=O)c1ccccc1O (centres undefined),46.1%,44.9%
Cn1c(-c2ccccc2F)cc2onc(-c3ccccc3)c2c1=O,63%,65.1%
O=C(/C=C/c1ccccc1)Nc1ccc2c(c1)C(=O)NC2=O,14.6%,19.9%
COc1ccc(-c2cn3cc(C)ccc3n2)cc1OC,74.7%,77%
COc1cc(NCCCCC(C)N)c2nccc(C)c2c1 (centres undefined),38%,45.6%
O=C(Nc1nnc(SCC(=O)N2CCOCC2)s1)c1ccccc1Cl,72.6%,78.2%
Cc1cccc(N2CCN(S(=O)(=O)c3ccc4c(c3)NC(=O)C(C)S4)CC2)c1C (centres undefined),-0.6%,-25.6%
CCCOc1ccc(-c2cn3ccccc3n2)cc1[N+](=O)[O-],57%,52.1%
CC(=O)c1cccc(NC(=O)CSc2ccc(-c3ccc4c(c3)OCO4)nn2)c1,52.1%,50%
CC(C)C[C@H](NC(=O)c1nc[nH]c1C(=O)N[C@@H](CCCCNC(=O)OC(C)(C)C)C(=O)OC(C)(C)C)C(=O)OC(C)(C)C,84.7%,68.1%
CCCCCCCCCCCC1N=C(N)NC(CCCO)=C1C(=O)OC (centres undefined),16.3%,18.3%
S=c1[nH]ncn1/N=C/c1ccc(N2CCOCC2)cc1,62%,59.8%
CC(C)(C)NC(=O)C(c1ccncc1)n1c(-c2ccc(C(F)(F)F)cc2)nc2ccccc21 (centres undefined),74.4%,85.8%
COc1ccc(-c2nnc(NC(=O)c3ccco3)s2)cc1,55.4%,60.6%
C/C(=N/NC(=O)c1ccccn1)c1ccco1,35.1%,41.5%
Cc1ccc(-c2cn3cc([N+](=O)[O-])ccc3n2)cc1,50.9%,41.5%

SMILES,activity [1],activity [2]
Oc1ccccc1-c1n[nH]c(-c2ccccc2O)n1,47.8%,48.6%
CC1(C(=O)N/N=C/c2c(F)c(F)c(F)c(F)c2F)CC1(Cl)Cl (centres undefined),91.5%,98.4%
CCOC(=O)N1CCN(C(=O)c2ccc(Cn3c(=S)[nH]c4ccc(Br)cc4c3=O)cc2)CC1,73.5%,58.9%
COc1ccc(Oc2c(Cl)cnn(-c3ccc(F)cc3)c2=O)cc1,98%,94.2%
Cc1cc(Cl)n2c(nc3cc(F)c(F)cc32)c1C#N,91.7%,99.3%
c1ccc2nc(-c3ccc(N4CCOCC4)cc3)ccc2c1,72.2%,69%
Oc1ccc(-c2cnc(-c3ccc(O)cc3)nc2)cc1,88.2%,93.3%
O=C(NC1CC1)C1CCN(S(=O)(=O)c2ccc(Cl)c([N+](=O)[O-])c2)CC1,65.2%,88.2%
Cc1ccccc1C(=O)N1CCN(c2ccc(NC(=O)c3ccc([N+](=O)[O-])o3)cc2)CC1,86%,99.5%
COc1ccccc1OCCNC(=O)c1ccc2c(c1)OCCO2,41%,45.9%
COc1ccc2c(c1OC)C(=O)OC2Nc1nc(-c2ccc(-c3ccccc3)cc2)cs1 (centres undefined),47.4%,49.4%
CCS(=O)(=O)c1ncc(Cl)c(C(=O)Nc2ccc(C)cc2)n1,78.6%,86.8%
Cc1ccc2nc(-c3ccc(NC(=O)CCS(=O)(=O)c4ccccc4)cc3)sc2c1,87.5%,86.9%
COc1ccc(CCNc2cc(N3CCN(C(=O)c4ccccc4F)CC3)ccc2[N+](=O)[O-])cc1OC,73.7%,64.7%
Cc1ccc2nc(-c3ccc(NC(=O)COC(=O)c4ccco4)cc3)sc2c1,73.4%,74.6%
O=C(Nc1nc(-c2ccccn2)cs1)C12CC3CC(CC(O)(C3)C1)C2,66.8%,78.4%
O=C(/C=C/c1cccnc1)/C=C/c1cccnc1,91.5%,69.7%
C=CCOc1ccc(/C=C/C(C)=N\O)cc1,57.2%,71.7%
O=C(N/N=C\c1cccc(OC(=O)c2ccco2)c1)c1ccc2c(c1)OCO2,83%,74.1%
Cc1ccc(-c2nc(N/N=C/c3ccccc3[N+](=O)[O-])c3ccccc3n2)cc1,90.3%,82.4%
CC(C)(C)C1CCc2sc(C(=O)NNC(=O)CCl)cc2C1 (centres undefined),98.8%,95.6%
O=C(Nc1ccc(Cl)c(Cl)c1)Nc1ccccc1C(=O)O,44.6%,42.5%
COc1ccc(/C(N)=N/OC(=O)c2c(-c3ccccc3Cl)noc2C)cc1OC,99.1%,98.8%

SMILES,activity [1],activity [2]
CNC[C@@H](Cc1ccccc1)NC[C@@H](CC1CCCCC1)NCCCc1ccccc1,99.3%,99.6%
COn1c(SCc2ccc(Cl)cc2)nc2ccccc2c1=O,67%,47.9%
CCCC(=O)Nc1ccc(C(=O)N/N=C/c2ccc[nH]2)cc1,98.5%,97.8%
COc1ccc2cc3cc(C(=O)N4CCCCCC4)oc3nc2c1,45.1%,41.9%
COC(=O)c1ccc(-c2nc3ccccc3[nH]2)cc1,80.7%,84.4%
CCOC(=O)c1sc(NC(=O)c2ccccc2)cc1C,59.1%,54.5%
O=S(=O)(Nc1nc2ccccc2nc1N1CCc2ccccc2C1)c1ccc(Br)cc1,55.5%,66.2%
O=C(Nc1ccc(NC(=O)c2ccccc2F)cn1)c1ccco1,66.8%,58.3%
O=C(/C=C/c1ccco1)Nc1scc(-c2ccccc2)c1C(=O)O,51.9%,39.8%
COc1ccc(C(=O)O/N=C(\N)Cc2ccc(Cl)cc2)cc1OC,99.3%,95.8%
Cc1cccc(N2CCN(C(=S)Nc3ccc4nc(N5CCN(C)CC5)cc(C)c4c3)CC2C)c1 (centres undefined),75.8%,98%
CC(=O)Nc1ccc(C=NNc2nnc(NN=Cc3ccc(NC(C)=O)cc3)c3ccccc23)cc1,68.6%,67.4%
O=C(OCc1cccc(C(F)(F)F)c1)c1cc(S(=O)(=O)N2CCOCC2)ccc1F,36.8%,21%
Cn1c(=N)n(CC(=O)c2ccccc2)c2ccccc21,70.7%,74.4%
Cc1cc(O)c(C(=O)/C=C/c2ccc(Cl)cc2)c(=O)o1,83.4%,79.5%
O=c1[nH]c2ccccc2nc1/C=C/c1ccc(Cl)cc1,64.9%,74.2%
Nc1nc(N)c2cc(CNc3ccc(Cl)c(Cl)c3)ccc2n1,85.2%,73.4%
CC(C)c1ccc(NC(=O)CSc2ncccc2C(=O)Oc2cccc([N+](=O)[O-])c2)cc1,68.1%,61.5%
COc1ccccc1/C=C/C1(C(=O)NC2CCCC2)CC(=O)N1c1ccc(C)cc1 (centres undefined),90.2%,88.8%
O=c1oc2ccccc2cc1-c1csc(Nc2nc3c(F)cccc3s2)n1,11.9%,5.5%
O=C(Nc1cccc(O)c1)c1noc2c1CCCCC2,66.2%,61%
O=C(NCCOc1ccccc1)c1cccc2c1C(=O)c1ccc(Cl)cc1S2(=O)=O,35.6%,54.2%
O=[N+]([O-])c1ccc(-[n+]2ccc3ccccc3c2)c([N+](=O)[O-])c1,93.3%,98.8%

# Source: PubChem BioAssay
